SMILES strings stand for the structures. Compounds without any hit were thinned out: in the full panel of roughly 83,000, 20% have a hit.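 How to read the values: 0–100, growth inhibition (40 = 60% inhibited); 0, no net growth; -100 to 0, cell death (-40 = 40% of starting cells died; -100 = all dead).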 Unmarked numbers belong to inactive results. The source made the active and inactive calls. How the source made its calls: active means growth percent below 10; inactive means the rest.

Results on 14 compounds are retold here after PubChem BioAssay (NCI).

Among the test systems are NCI-H23 lung; NCI-H226 lung; NCI-H322M lung; HOP-62 NSCLC; NCI-H460 lung; HOP-92 NSCLC; NCI-H522 lung; A549/ATCC NSCLC; 786-0 renal; COLO 205 colon.
Holding throughout (experiment): NCI-60 one-dose screen, 48 h (100 = growth as untreated, 0 = no growth, -100 = all killed)
Settings in all cases: 10 µM unless noted

`O=C(Nc1ccc(-n2ccc3c(NC(=O)c4ccccc4)nccc32)cc1)c1cccc(C(F)(F)F)c1`: the growth was 50% in the assay with NCI-H23 lung; 63.9% in the assay with NCI-H226 lung; 48.8% in the assay on NCI-H322M lung; 46.2% with HOP-62 NSCLC; 2.21% (active) in the assay with NCI-H460 lung; 47.4% in the assay with HOP-92 NSCLC. The growth in the assay on NCI-H522 lung is 12.2%; in the assay with A549/ATCC NSCLC, 13%; with 786-0 renal, 18.3%; with COLO 205 colon, 35.8%.
Regarding `COc1cc(NC(C)CCCN2C(=O)c3ccccc3C2=O)c2nccc(C)c2c1OC` (centres undefined), the growth with NCI-H23 lung was 90.1%; with NCI-H226 lung, 94.1%; with NCI-H322M lung, 102%; in the assay on HOP-62 NSCLC, 103%; in the assay on NCI-H460 lung, 108%; in the assay on HOP-92 NSCLC, 60.1%. In addition, the growth with NCI-H522 lung was 75.2%; with A549/ATCC NSCLC it was 93.9%; in the assay on 786-0 renal, 94.2%; in the assay on COLO 205 colon it was 131%.
Take `O=[N+]([O-])c1ccccc1NC1c2ccccc2Oc2ccccc21`: the growth with NCI-H23 lung is 79.1%; with NCI-H226 lung it was 78%; in the assay with NCI-H322M lung, 74.6%; with HOP-62 NSCLC it was 70%; in the assay on NCI-H460 lung, 15.1%; in the assay on HOP-92 NSCLC it was 48.4%. For the same compound, the growth is 26.3% in the assay on NCI-H522 lung, 44.9% with A549/ATCC NSCLC, 94.5% with 786-0 renal and 69.3% in the assay on COLO 205 colon.
Turning to `O=c1nc(N2CCOCC2)oc2c(-c3cccc4ccccc34)cccc12`, the growth was 89.3% in the assay on NCI-H23 lung; 66.6% in the assay with NCI-H226 lung; 90.8% in the assay on NCI-H322M lung; 80.8% in the assay with HOP-62 NSCLC; 110% in the assay with NCI-H460 lung; 60.1% in the assay with HOP-92 NSCLC. In addition, the growth in the assay with NCI-H522 lung is 82%; with A549/ATCC NSCLC it was 85.6%; in the assay with 786-0 renal it was 74.4%; in the assay with COLO 205 colon, 103%.
`O=C(Nc1cccc([N+](=O)[O-])c1)c1ccc2ccccc2c1O`: the growth is 41.6% in the assay with NCI-H23 lung; 76.9% in the assay on NCI-H226 lung; 105% with NCI-H322M lung; 53% in the assay with HOP-62 NSCLC; 50.2% in the assay on NCI-H460 lung; 6.8% (active) in the assay on HOP-92 NSCLC. For the same compound, the growth is -8.09% (active) with NCI-H522 lung, 68.1% with A549/ATCC NSCLC, 40.4% in the assay on 786-0 renal and 110% in the assay on COLO 205 colon.
As for `CCC1S/C(=N\N=C(/C)c2cc3ccccc3o2)N(c2ccccc2)C1=O` (centres undefined), the growth in the assay on NCI-H23 lung is 93.6%; in the assay on NCI-H226 lung it was 108%; with NCI-H322M lung it was 92.2%; with HOP-62 NSCLC, 101%; with NCI-H460 lung, 123%; in the assay with HOP-92 NSCLC it was 47%. The growth was 88.3% in the assay with NCI-H522 lung, 113% in the assay on A549/ATCC NSCLC, 103% in the assay with 786-0 renal and 123% in the assay with COLO 205 colon.
Consider `O=C1OC(c2ccc(-c3ccccc3)cc2)=C/C1=C/C=C/c1ccccc1`, for which the growth with NCI-H23 lung is 100%; in the assay with NCI-H226 lung, 82.3%; with NCI-H322M lung, 92.5%; in the assay on HOP-62 NSCLC, 97.1%; in the assay with NCI-H460 lung it was 103%; in the assay with HOP-92 NSCLC, 68.7%. The growth was 95.1% with NCI-H522 lung, 9.59% (active) in the assay on A549/ATCC NSCLC and 120% in the assay on COLO 205 colon.
Turning to `COc1ccc(-c2nnc(SCC(=O)Nc3ccc(C(=O)/C=C/c4ccc(OC)c(OC)c4)cc3)o2)cc1`, the growth with NCI-H23 lung is 91.9%; in the assay with NCI-H226 lung, 86.2%; in the assay on NCI-H322M lung it was 94.6%; in the assay with HOP-62 NSCLC it was 73.6%; with NCI-H460 lung, 95.1%; in the assay with HOP-92 NSCLC, 81.3%. The growth is 68.4% in the assay with NCI-H522 lung, 77.7% in the assay on A549/ATCC NSCLC, 106% in the assay on 786-0 renal and 102% with COLO 205 colon.
Regarding `CO[C@H]1/C=C/C=C/C=C/C[C@H](OC(=O)[C@@H](C)NC(=O)C2CCCCC2)[C@H](C)[C@@H](O)/C(C)=C\CCC2=CC(=O)C=C(NC(=O)C1)C2=O`, the growth with NCI-H23 lung was -14.1% (active); with NCI-H226 lung it was -15% (active); in the assay on NCI-H322M lung, -2.45% (active); with HOP-62 NSCLC it was -35.6% (active); with NCI-H460 lung it was 1.23% (active); with HOP-92 NSCLC it was -10.7% (active). The growth is -29.9% (active) in the assay with NCI-H522 lung, -5.23% (active) in the assay with A549/ATCC NSCLC, -5.57% (active) in the assay on 786-0 renal and -26.6% (active) with COLO 205 colon.
In the case of `Cc1cc(C)c(O)c(C(=O)CC(Br)C(=O)O)c1` (centres undefined), the growth in the assay on NCI-H23 lung was 96.4%; with NCI-H226 lung, 106%; in the assay with NCI-H322M lung, 101%; in the assay with HOP-62 NSCLC, 106%; with NCI-H460 lung it was 108%; with HOP-92 NSCLC, 88.1%. For the same compound, the growth in the assay with NCI-H522 lung is 81.7%; with A549/ATCC NSCLC it was 99.3%; in the assay with 786-0 renal, 86.2%; with COLO 205 colon, 116%.
Turning to `C=CC(C)(O)CCC1C(=C)CCC2C(C)(C)CCCC12C` (centres undefined), the growth in the assay on NCI-H23 lung is 94.2%; in the assay on NCI-H226 lung, 105%; in the assay with NCI-H322M lung, 98.3%; in the assay on HOP-62 NSCLC, 102%; in the assay on NCI-H460 lung it was 112%; with HOP-92 NSCLC, 126%. For the same compound, the growth was 72.4% in the assay with NCI-H522 lung, 77.5% in the assay on A549/ATCC NSCLC, 99.6% in the assay with 786-0 renal and 123% with COLO 205 colon.
On to `CCCc1nn2c(CCC(=O)c3nc4ccc([N+](=O)[O-])cc4[nH]3)nnc2s1`, for which the growth with NCI-H23 lung was 94.4%; with NCI-H226 lung, 102%; with NCI-H322M lung, 97.9%; with HOP-62 NSCLC, 106%; with NCI-H460 lung, 104%; in the assay on HOP-92 NSCLC, 114%. For the same compound, the growth was 104% with NCI-H522 lung, 99.9% in the assay with A549/ATCC NSCLC, 108% in the assay with 786-0 renal and 112% in the assay with COLO 205 colon.
As to `CN1CCN(CC(=O)N(C)c2ccc(N=C(c3ccccc3)c3c(O)[nH]c4ccc(C#N)cc34)cc2)CC1`, the growth was 35.5% in the assay with NCI-H23 lung; 43.2% with NCI-H226 lung; 37.7% with NCI-H322M lung; 39.7% with HOP-62 NSCLC; 21.2% in the assay with NCI-H460 lung; 63.8% in the assay on HOP-92 NSCLC. Besides, the growth with NCI-H522 lung was 45.3%; in the assay with A549/ATCC NSCLC, 19.6%; in the assay with 786-0 renal, 32.4%; with COLO 205 colon, 0.511% (active).
Regarding `CC1=C[S+](c2ccccc2)c2cccc3cc4ccccc4c1c23` (centres undefined), the growth in the assay with NCI-H23 lung was 5.3% (active); in the assay with NCI-H226 lung, -21.7% (active); in the assay with NCI-H322M lung, 21.5%; in the assay on HOP-62 NSCLC, -42.6% (active); in the assay on NCI-H460 lung, -32.6% (active); in the assay on HOP-92 NSCLC it was -59.6% (active). Moreover, the growth with NCI-H522 lung is -95.7% (active); in the assay on A549/ATCC NSCLC it was -8.79% (active); in the assay on 786-0 renal, -80% (active); in the assay with COLO 205 colon, -89.5% (active).
